Data published in PubChem BioAssay (NCI).
Compounds without any hit were thinned out: in the full panel of roughly 83,000, 20% have a hit.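 In brief: 96-well plates, 48 h treatment, single concentration, percent growth endpoint.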 Values without a mark were called inactive. The source made the active and inactive calls. The calls were made as follows: active = growth percent below 10; inactive = the rest.

Test system: HL-60(TB) leukemia
Assay: NCI-60 one-dose screen, 48 h (100 = growth as untreated, 0 = no growth, -100 = all killed)
Settings: 10 µM unless noted

SMILES	growth
COc1cc2nccc(Oc3ccc(NC(=O)C4(C(=O)Nc5ccc(F)cc5)CC4)cc3)c2cc1O	54.5%
O=C1/C(=C\c2ccc(Cl)cc2)CN(C(=S)Nc2ccccc2)C/C1=C\c1ccc(Cl)cc1	-15.4% (active)
C#CCSc1nnnn1-c1ccccc1	92.7%
CN1CCN(CC(=O)Nc2nc3c(s2)Nc2cc(Cl)c(Cl)cc2NC3=O)CC1	81.9%
CC(C)C[C@@H](C(=O)N[C@H](C(=O)OC1CCCC1)c1ccccc1)[C@H](O)C(=O)NO	35.9%
Nc1cc2ccncc2c2ccccc12	90%
CC(=O)c1cc2c(N)c(C(=O)Nc3ccccn3)sc2nc1C	83.3%
Cn1c(=O)c2c(-c3ccccc3F)n(-c3ccc4c(c3)OCO4)cc2n(C)c1=O	90.2%
O=c1c2cc(Br)cc(Br)c2nc(-c2ccc(Cl)cc2)n1/N=C/c1cccc(F)c1	71%
CCN(CC)CCCC(Nc1c2ccc(Cl)cc2nc2ccc(OC)cc12)c1ccncc1 (stereo not given)	101%
CCCCCC/C=N/Nc1ccc([N+](=O)[O-])cn1	62.5%
O=C(NC1CCOCC1)c1ccc2c(c1)CN(c1ncc(Cc3cccc(-n4cccn4)c3)s1)CC2	68.7%
C#Cc1cc(C(=O)Nc2ccc(CN3CCN(C)CC3)c(C(F)(F)F)c2)ccc1C	77.8%
CC(C)C(=O)Nc1n[nH]c2cc(-c3cccc(NS(=O)(=O)C4CC4)c3)ccc12	64.3%
Cc1ccc(F)cc1NC(=O)c1cc(Cl)ccc1Nc1ccccc1	51.6%
CC(C)(Cl)CCC1=C(Cl)C(=O)c2ccccc2C1=O	-10.1% (active)
NC(=O)c1ccc(NC(=O)c2oc3ccccc3c2-c2cnn(-c3ccccc3)c2)cc1	98.4% [50 µM]
CC(=O)OC1Oc2ccccc2-c2oc3nc(=N)n(C)c-3cc21 (stereo not given)	94.4%
O=C1C(=O)c2c(nc3ccc(C(F)(F)F)cn23)-c2ccccc21	-47% (active)
Clc1nn2c(Cn3cnc4c(NCc5ccccc5)ncnc43)nnc2c2ccccc12	23%

SMILES	growth
O=C(O)c1ccc(Nc2ncc3c(n2)-c2ccc(Cl)cc2C(c2c(F)cccc2F)=NC3)cc1	22.6%
O=C(CSc1nc2c(n1Nc1ccccc1)-c1ccccc1SC2)Nc1nccs1	102%
COc1ccc(C(=O)/C=C/c2cc3ccccc3n3nnnc23)cc1	92.1%
O=C1CCC(=O)N1Cc1ccccc1	102%
COc1cc(C2C=C(c3cccc(NC(C)=O)c3)Nc3ncnn32)cc(OC)c1OC (stereo not given)	-35.2% (active)
Cn1cc(C(=O)c2nc(-c3cn(C)c4ccc(F)cc34)no2)c2cc(F)ccc21	93.3%
COc1ccc(/C=C/C(=O)c2ccc(NC(=O)CSc3nnc(-c4ccc(OC)c(OC)c4)n3-c3ccccc3)cc2)cc1	54.8%
COc1ccc(NC(=S)NNc2ccc(-c3ccc(OC)c(OC)c3)nn2)cc1	98.9%
CCNc1nnc(COc2ccc(CNC(=O)CCCC/C=C/C(C)C)cc2OC)o1	98.4%
COc1cc2nc(Cc3ccc(C)cc3)[nH]c(=O)c2cc1OC	98.7%
NC1=NN=C2N(N)C(=O)c3cnn(-c4ccccc4)c3N2c2nc(-c3ccccc3)cc(-c3ccccc3)c21	105%
CNC(=O)c1cc(Oc2ccc(NC(=O)Nc3ccc(Cl)c(OC(F)(F)F)c3)c(F)c2)ccn1	28.9%
COc1cccc(C=Nc2cc(C(C)C)c(O)cc2C)c1O	85.9%
Cc1ccc(-c2nc3nc(-c4ccc(F)cc4)nc(N4CCCNCC4)c3o2)cc1	-70.3% (active)
C=CCSSC1N=CNc2nc[nH]c21 (stereo not given)	32%
Cc1nc(-n2[nH]c(=O)ccc2=O)sc1N=Nc1ccccc1	98%
COc1cc(/C=C/C(=O)c2ccc(Oc3ncnc4ccccc34)cc2)cc(OC)c1OC	54.3%
O=C1/C(=C/c2ccc(F)cc2)Sc2c(Br)cccc21	103%
CC[C@H](CO)Nc1nc(NCc2ccccc2)c2ncn(C(C)C)c2n1	48.1%
CC(=O)N(C)c1ccc(Nc2ccc(Nc3ccc(N(C)C(C)=O)cc3)c3c2C(=O)c2ccccc2C3=O)cc1	77%
